Bioassay records deposited in PubChem by Broad Institute.
Tg IFNy HTS = blocks Toxoplasma gondii growth in the presence of IFN-gamma; Toxoplasma gondii growth in IFN-gamma-treated host cells; hits give low values; activity change, negative = inhibition, % (no concentration beside the values); 69,000 tested, 3.8% active; AID 1259416; in the data active = activity change below about -70%, passing the limit was not always enough;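 also: host cells are HeLa cells infected with Toxoplasma gondii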
Large screens that a line does not name were inactive. The full list was thinned out, with hits kept by preference.

c1ccc(-c2cnn3cc(CN4CCCC4Cn4cccn4)cnc23)cc1 (centres undefined)	none
CCOC(=O)N1CCN(c2cccc3cc(C(=O)OC)[nH]c23)CC1	none
CCCc1nc(NCc2ccccc2-n2ccnc2)c2cnn(C)c2n1	none
COc1ccc(-c2nc3c(s2)CN(S(=O)(=O)c2ccc(OC)cc2)CC3)cc1	none
COc1cc(COc2ccc3c(C)c(Cc4ccccc4)c(=O)oc3c2)cc(OC)c1OC	none
Cc1cc(C(O)CN2CCN(c3ccccc3)CC2)c(C)s1 (centres undefined)	none
Cc1oc(-c2ccc(Cl)cc2)nc1CSc1nc2c(=O)[nH]cnc2n1-c1ccccc1	none
CCc1cc(CNC(=O)CCS(=O)(=O)c2ccc(C)c(C)c2)on1	none
O=C(Cc1ccccc1)NO	none
Cc1c(Cl)cccc1NC(=O)c1c(O)c2ccccc2n(-c2ccccc2)c1=O	none
COc1cccc(-c2nc3c(s2)CN(S(=O)(=O)c2cc(C)cc(C)c2)CC3)c1	Tg IFNy HTS -85
O=C(Nc1cc(C(F)(F)F)cc(C(F)(F)F)c1)c1cc(Cl)ccc1O	Tg IFNy HTS -80
CCN1C(=O)CCc2cc(NS(=O)(=O)Cc3cccc(Cl)c3)ccc21	none
CC(=O)O[C@@H]1C[C@@]2(C)C(CC[C@@H]2C(C)=O)C2CCC3=CC(=O)CC[C@]3(C)C21 (some centres undefined)	none
Cc1nnc([C@]23CCO[C@H]2CCN(C(=O)c2occc2C)C3)o1	none
COc1cc2ncnc(Nc3cccc(Br)c3)c2cc1OC	Tg IFNy HTS -79
Cc1ccc(OCCN(C)C)c(NC(=O)c2noc3c2CC(C(C)(C)C)CC3)c1 (centres undefined)	Tg IFNy HTS -74
CCc1cc(C(=O)C(F)(F)F)[nH]c1-c1ccccc1	none
O=C(CN1C(=O)c2cccc3cccc(c23)C1=O)OCCCc1ccncc1	Tg IFNy HTS -73
NCCCCCCNS(=O)(=O)c1cccc2ccccc12	none
O=C(Nc1cc(F)cc(F)c1)c1c(O)c2cccnc2n(-c2cccc(F)c2)c1=O	Tg IFNy HTS -106.3
Clc1cc(Cl)cc(N=c2ssnc2-c2ccccc2Cl)c1	Tg IFNy HTS -90.2
CCCN1C(=O)C2(NCCc3c2[nH]c2ccc(OC)cc32)c2cc(Br)ccc21 (centres undefined)	none
CCOc1ccc(NC(=O)Nc2ccc(-c3nc(-c4cc(C)ccc4C)co3)cc2)cc1	none
CCOc1cc2c3c(c1)C1(NCCc4c1[nH]c1ccccc41)C(=O)N3C(C)(C)C=C2C (centres undefined)	none
CCc1c(C)[nH]n2c(=O)cc(COc3ccccc3)nc12	none
CN[C@H](C(=O)N[C@H](C(=O)N(C)[C@H](/C=C(\C)C(=O)O)C(C)C)C(C)(C)C)C(C)(C)c1ccccc1	Tg IFNy HTS -71
COc1cc2c(cc1OC)C(c1ccccc1Cl)N(c1ccc(C)cc1)C(=O)C2 (centres undefined)	Tg IFNy HTS -91
O=C(NC1CCCCCC1)C1CC(=O)N(CCc2c[nH]c3ccc(Cl)cc23)C1 (centres undefined)	none
Cc1onc(-c2c(Cl)cccc2Cl)c1C(=O)N(C(C)C)C(C)C	none
CCN1CC2(CCN(C(=O)COc3ccccc3)CC2)COc2ccccc2S1(=O)=O	none
O=c1ccc2cc3ccoc3cc2o1	none
Cc1ccc(Cl)c(NC(=O)c2cccc(CN3CCC[C@@H]3C(N)=O)c2)c1	none
CSc1ccc(-c2noc(-c3c(O)c4cc(C)ccc4[nH]c3=O)n2)cc1	none
O=C(c1ccc(N2CCCC2)cc1)N1CCCC(O)(CO)CC1 (centres undefined)	none
CCCC(=O)N1CCc2c([nH]c3ccccc23)C1c1cccc(OCC)c1 (centres undefined)	none
CN1c2ccc(-c3ccccc3)cc2[C@@H]2[C@@H](CCN2C(=O)CC2CC2)[C@@H]1CO	none
Cc1cccc(-c2nc(CSc3nc(=O)c4c(C)cc(C)nc4n3C3CC3)c(C)o2)c1	none
CCn1c(-c2cc(NC(=O)c3cccnc3)n[nH]2)cc2ccccc21	Tg IFNy HTS -105
COc1ccc2c(c1)C=C(CNC(Cc1ccsc1)c1ccc(C)cn1)CO2 (centres undefined)	none
O=C(c1ccncc1)N1CCc2c([nH]c3ccccc23)C1c1ccc(Cl)cc1 (centres undefined)	Tg IFNy HTS -88
O=C(c1cnc2ccccc2c1)N1CCC2(CC(=O)N(c3ccc(F)cc3)C2)C1 (centres undefined)	none
COc1ccc(-c2nn(-c3ccccc3C)cc2CNCc2csc(C(C)C)n2)cc1F	none
COc1ccc(-c2nc(-c3ccc(O)cc3)[nH]c2-c2ccc(OC)cc2)cc1	none
CCOc1ccc(C2c3[nH]c4ccccc4c3CCN2C(=O)c2ccc(F)cc2)cc1 (centres undefined)	Tg IFNy HTS -89
COc1ccc(OCC(=O)NCCO)cc1	none
O=C(NC1CCC12CCN(Cc1ccoc1)CC2)c1cnccn1 (centres undefined)	none
O=C(NC[C@@]12COC[C@@H]1CN(c1ncccn1)C2)c1cccnc1	none
COc1ccccc1C(=O)Nc1ccc(-c2nc(Cn3cccn3)c(C)o2)cc1	none
NCCc1nc(NCCNC(=O)c2ccc(F)cc2)c2ccccc2n1	none
CC1=C(C(=O)NCCCc2ccccc2)C2(CCN(Cc3ccccc3)CC2)OC1=O	none
CCc1ccc(NC(=O)c2c(O)c3cccnc3n(-c3cccc(OC)c3)c2=O)cc1	none
NC(=O)[C@H](Cc1ccccc1)NCC(=O)NC1CCCCCCC1	none
O=C(Nc1cccnc1)c1cc(-c2cnc(N3CCCC3)nc2)cn1CC1CC1	none
COc1ccc(-c2nc3c(s2)CN(S(=O)(=O)c2ccc(CC(C)C)cc2)CC3)cc1	none
CCOc1cccc(C2c3[nH]c4ccccc4c3CCN2C(=O)c2cccc(Cl)c2)c1 (centres undefined)	Tg IFNy HTS -122
O=C(NCc1ccco1)c1c(O)c2cccnc2n(-c2cccc(F)c2)c1=O	none
CCc1ccc(Nc2nc(C(=O)NCc3ccc(C)cc3)nc3ccccc23)cc1	none
Cc1ccc(-n2cc(CN(C)CC3CCOCC3)c(-c3ccc(F)cc3)n2)cc1	none
CCCCC(=O)Nc1ccc(-c2nc(-c3ccccc3)co2)cc1	none
Cn1ccnc1CN1CCCC2(CC(Nc3ccccc3)CO2)C1 (centres undefined)	none
CN(CC(=O)Nc1cccnc1)S(=O)(=O)c1ccc(Cl)cc1	none
Cc1oc(-c2ccc(NC(=O)c3ccc(F)cc3F)cc2)nc1Cn1cccn1	none
COCCN1CC(CNc2nccc(-c3c(C)nn(C)c3C)n2)CC1=O (centres undefined)	none
Clc1ccc(SCc2csc(-c3ccc(Cl)cc3)n2)cc1	none
O=C(CCC1Nc2c3ccccc3nc(=S)n2C1=O)NCCN1CCN(c2ccccc2)CC1 (centres undefined)	none
CN(C)c1nc2c(cc1C(=O)N1CCCC1)CCN(CC1CC1)CC2	none
Cc1ccc(S(=O)(=O)N2CCCC2C(=O)Nc2ncn[nH]2)cc1 (centres undefined)	none
COc1ccc(-c2nc3c(s2)CN(S(=O)(=O)c2ccc(F)cc2F)CC3)cc1	Tg IFNy HTS -95
O=C(Cc1cccc(F)c1)N1CCn2cc(Cn3cncn3)nc2C1	none
CCOc1ccc(NC(=O)CC2C(=O)N(c3ccccc3)C(=O)N2Cc2cccnc2)cc1 (centres undefined)	none
Cc1ccc(-c2cc(O)c3c(c2)CN(C(=O)CCCn2cncn2)CCO3)cc1	Tg IFNy HTS -76
COc1ccc(-c2csc(NC(=O)c3ccccc3C)n2)cc1	none
CC(CC12CC3CC(CC(C3)C1)C2)NC(=O)CNC(N)=O (centres undefined)	none
Nc1cccc(-c2nc3ccccc3[nH]2)c1	none
O=c1c(N=Nc2ccccc2)c(-c2ccccc2)[nH]n1-c1ccccc1	none
CCCCCCCc1ccc(C(=O)NC(=S)Nc2cc(C)on2)cc1	Tg IFNy HTS -92
CCOc1ccccc1NC(=O)CSc1ccc(Cl)cc1	none
Cc1nc(-c2ccccc2)sc1CCNC(=O)c1ccc([N+](=O)[O-])cc1	none
CCn1nc(C(C)C)cc1C(=O)NC(C)Cc1cnccn1 (centres undefined)	none
